In all, about 320,000 compounds went through this assay and about 1,300 (0.41%) were called active. Another 3% or so got no clear call; they are omitted. The rule behind the calls is not given here. Not all results are given here. Entries with a potency or affinity are not part of this list.
Assay: growth inhibition of non-replicating M. tuberculosis (AID 488890);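 note: plate controls were DMSO cells for no effect and high antibiotic wells for full effect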
Conditions: Mycobacterium tuberculosis non-replicating, at 25 µM, stronger effect = higher value

SMILES	inhibition [%]
O=C(NCc1cccnc1)C(=O)N/N=C/c1ccccc1[N+](=O)[O-]	0.97
CC(=O)[C@@]1(O)CCC2C3CC=C4C[C@@H](O)CC[C@]4(C)C3CC[C@@]21C (some centres not stated)	-5.65
Clc1ccc(Cc2nnc(-c3ccccc3Br)o2)cc1	69.1
Cc1nnc(SCc2nnc(-c3cccs3)o2)s1	72.4
Fc1ccc(CSc2nnc(-c3ccncc3)o2)cc1	73.6
COc1cccc(C(=O)CSc2nnc(-c3cccs3)o2)c1	65
CCSc1nnc(-c2cccs2)o1	58.5
Clc1ccc(Cc2noc(-c3cccs3)n2)cc1	78.5
Cc1nnc(SCc2nnc(-c3cccs3)o2)n1C	-12.8
c1csc(-c2nnc(COc3ncnc4sccc34)o2)c1	10.4
CCOC(=O)c1cnc(SCc2ccc(C(C)(C)C)cc2)nc1N	14.9
CCOC(=O)C(NC(=O)Nc1ncccn1)(Oc1ccccc1)C(F)(F)F (configuration not stated)	-3.5
COc1ccc(N2CCOCC2)c(NC(=O)c2ccc(Br)o2)c1	10
Cc1cc(C)n2[nH]c(=O)c(N=Nc3ccc(S(N)(=O)=O)cc3)c2n1	-1.74
Cc1cc(C(F)(F)F)n2[nH]c(=O)c(N=Nc3ccccc3)c2n1	-0.96
COc1cccc(N=Nc2c(=O)[nH]n3c(C)cc(C)nc23)c1	65.1
Cc1cc(C)n2[nH]c(=O)c(N=Nc3ccccc3)c2n1	-9.77
Cc1ccc(NC(=O)OCCNC(=O)OC(C)C)cc1	13.6
C/C(=C/C(=O)O)C(=O)Nc1cccc(C(F)(F)F)c1	37.8
CC(=O)Nc1ccc(/C=C/c2ccc3c([N+](=O)[O-])cccc3n2)cc1	10.1
COc1cc(/C=C/c2ccc3cccc([N+](=O)[O-])c3n2)ccc1OCC(=O)O	31.6
CN1/C(=C\C(=O)COC(=O)c2ccco2)C(C)(C)c2ccccc21	64.9
CN1/C(=C\C(=O)COC(=O)c2ccc(O)cc2)C(C)(C)c2ccccc21	57.9
CN1/C(=C\C(=O)COC(=O)CN2C(=O)C3CC=CCC3C2=O)C(C)(C)c2ccccc21 (configuration not stated)	19.7

SMILES	inhibition [%]
CN1/C(=C\C(=O)COc2ccc3c(c2)OCO3)C(C)(C)c2ccccc21	43
COC(=O)c1ccccc1NC(=O)COc1ccc2c(c1)OCO2	70.5
O=C(N/N=C/c1c[nH]c2ccccc12)C1CC(=O)N(c2ccccc2)C1 (configuration not stated)	12.1
Cc1cc(C(=O)COc2ccc(F)cc2Br)c(C)n1C	11.3
Cc1cc(C(=O)COC(=O)c2cccnc2Cl)c(C)n1C	7.66
CCN(CC)c1ccc2c(Cl)cc(=O)oc2c1	11.8
CCN(CC)c1ccc2c(C)c(Cl)c(=O)oc2c1	2.25
Cc1cc(C)cc(OCC(=O)Nc2cccc(S(=O)(=O)NC3=NCCC3)c2)c1	5.82
O=C(CNC(=O)c1ccccc1)N/N=C/c1cc(Br)ccc1O	38.3
O=C(CNC(=O)c1ccccc1Br)N/N=C/c1cc(Br)ccc1O	17.8
COC(=O)N/N=C/c1cc(Br)ccc1O	27.7
O=C(N/N=C/c1cc(Br)ccc1O)Nc1ccccc1	14.3
Oc1ccc(Br)cc1/C=N/NC(=S)NCCc1ccccc1	45.2
O=C(N/N=C/c1cc(Br)ccc1O)c1ccncc1	63.8
COc1cccc(-c2nc(CS(=O)(=O)CC(=O)NCCCN3CCN(C)CC3)c(C)o2)c1	-1.26
C/C(=N\N=C1\NC(=O)C(CC(=O)Nc2ccc(C)c(Cl)c2)S1)C(C)(C)C (configuration not stated)	38.8
CCCn1c2c(c(O)c(C(=O)Nc3ccc(OC)cc3)c1=O)CCCC2	11.5
CC1(C(=O)NC(=S)N(CCC#N)Cc2cccnc2)CC1(Cl)Cl (configuration not stated)	12.4
Cc1ccc(NC(=O)COC(=O)CC2CC3CCC2C3)cc1S(=O)(=O)N1CCOCC1 (configuration not stated)	9.66
COC(=O)CCN1CCN(S(=O)(=O)c2ccccc2Br)CC1	-21.4
COc1ccc(/C=N/Nc2cc(C)nc(N3CCOCC3)n2)c(OC)c1	-23.5
Cc1cc(N/N=C/c2ccc(O)cc2O)nc(N2CCOCC2)n1	6.6
COc1ccc(OC)c(/C=N/Nc2cc(C)nc(N3CCOCC3)n2)c1	8.92
Cc1cc(C)n(-c2ccccc2[N+](=O)[O-])n1	24.1

SMILES	inhibition [%]
COc1ccccc1/C=N/Nc1nc(C)cc(C)n1	20.8
Cc1cc(N/N=C/c2ccc(O)cc2O)nc(-c2ccccc2O)n1	0.04
COc1ccccc1/C=N/Nc1cc(C)nc(N2CCOCC2)n1	8.69
O=[N+]([O-])c1ccccc1/C=N/Nc1nc(N2CCCC2)nc(N2CCCC2)n1	18.8
O=C(CSc1ncccc1C(=O)O)NC1CCCCCCC1	-1.94
Cc1cc(C)c(C)c(S(=O)(=O)NC(C(=O)O)C(C)C)c1C (configuration not stated)	-1.77
Cc1cc(C)c(NC(=S)N2CCC(N(C)CC3CCCO3)CC2)c(C)c1 (configuration not stated)	-2.45
O=C(C[n+]1cccc(Br)c1)c1ccc(-c2ccccc2)cc1	31.7
CCCc1cc(C(=O)N2CCCC(N3CCN(c4ccccc4C)CC3)C2)n(C)n1 (configuration not stated)	8.14
COc1ccccc1C(=O)NCCC(=O)Nc1ccc(S(=O)(=O)N2CCC(C)CC2)cc1	27.4
Cc1ccc(NC(=O)CSc2nnc(-c3ccco3)o2)cc1	27.5
CCNC(=O)CCSc1nnc(-c2ccco2)o1	-8.15
Cc1ccc(NC(=O)CCSc2nnc(C)o2)cc1	9.37
Cc1cccc(C)c1NC(=O)CSc1nnc(Cc2ccccc2)o1	-8.32
CC(=O)Nc1ccc(C(=O)CSc2nnc(Cc3ccccc3)o2)cc1	38.2
Cc1ccc(NC(=O)CSc2nnc(Cc3ccccc3)o2)c(C)c1	79.6
O=C(CN1CCN(CCN2C(=O)c3cccc4cccc(c34)C2=O)CC1)c1ccc(F)cc1	79.3
Cc1ccc(NC(=O)C2=NNC(=O)CC2)cc1S(=O)(=O)Nc1ccc(SC(F)F)cc1	6.44
CC1CN(S(=O)(=O)c2cccc(C(=O)OCC(=O)N3CCCCCC3)c2)CC(C)O1 (configuration not stated)	-8.29
COc1ccc2c(c1OC)C(=O)N(c1cccc(C)c1)C2	-2.97
O=C(O)Cn1c(SCCOc2ccc(Cl)cc2)nc2ccccc21	1.68
COc1cc(C)c(Cl)cc1S(=O)(=O)NCc1ccccn1	-0.9
O=c1c2[nH]c3ccc(Br)cc3c2ncn1Cc1ccncc1	-8.92
CCOC(=O)c1c(NC(=O)C2Cc3ccccc3C(=O)O2)sc2c1CCCC2 (configuration not stated)	-2.64
